Screening data deposited in PubChem by National Center for Advancing Translational Sciences (NCATS).
Sampled rows, rich in hits. Any-hit rate of the full collection: about 2.4%.
Pol kappa inh = DNA polymerase kappa (human) inhibition; Q9UBT6; purified Pol kappa, fluorescent DNA synthesis assay, 10 min; Potency, µM (doses to about 107 µM), usual class: inhibitors; 400,000 compounds, 0.53% hits
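Kinetic fluorescence screen: compound preincubated 15 min RT with 10 nM enzyme; 50 nM substrate (final) initiates; reads at 0/10 min.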
POLH inh = DNA polymerase eta (human) inhibition. Q9Y253. recombinant Pol eta, fluorescent DNA replication assay. Potency, µM (highest dose often 114 µM), actives largely listed as inhibitors. 390,000 compounds, 1.2% hits. AID 588591
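Pol eta at 10 nM preincubated with compounds 15 min at room temperature; reaction started with fluorescent substrate (50 nM final) and read kinetically at 0 and 10 min.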
WRN inhibitor = inhibitors of human WRN helicase; Q14191; WRN helicase unwinding, fluorescent forked duplex, kinetic; Potency, µM (top dose mostly 114 µM), usual class: inhibitors; 360,000 compounds, 0.46% hits; also: nearly all actives have a fitted effect of over 55% in size
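Screening of the MLSMR collection measured strand separation of a quenched forked DNA duplex (100 nM) by 20 nM WRN with 2 mM ATP, all final. Compounds were preincubated with enzyme 15 min at room temperature.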
Pol iota inh = inhibitors of human DNA polymerase iota; 390,000 compounds, 1% hits; Q9UNA4; Pol iota fluorescent replication assay, 10 min; AID 588590; Potency, µM (doses to about 115 µM), hits mostly inhibitors
Target sequence (Q9UNA4 whole entry, looked up): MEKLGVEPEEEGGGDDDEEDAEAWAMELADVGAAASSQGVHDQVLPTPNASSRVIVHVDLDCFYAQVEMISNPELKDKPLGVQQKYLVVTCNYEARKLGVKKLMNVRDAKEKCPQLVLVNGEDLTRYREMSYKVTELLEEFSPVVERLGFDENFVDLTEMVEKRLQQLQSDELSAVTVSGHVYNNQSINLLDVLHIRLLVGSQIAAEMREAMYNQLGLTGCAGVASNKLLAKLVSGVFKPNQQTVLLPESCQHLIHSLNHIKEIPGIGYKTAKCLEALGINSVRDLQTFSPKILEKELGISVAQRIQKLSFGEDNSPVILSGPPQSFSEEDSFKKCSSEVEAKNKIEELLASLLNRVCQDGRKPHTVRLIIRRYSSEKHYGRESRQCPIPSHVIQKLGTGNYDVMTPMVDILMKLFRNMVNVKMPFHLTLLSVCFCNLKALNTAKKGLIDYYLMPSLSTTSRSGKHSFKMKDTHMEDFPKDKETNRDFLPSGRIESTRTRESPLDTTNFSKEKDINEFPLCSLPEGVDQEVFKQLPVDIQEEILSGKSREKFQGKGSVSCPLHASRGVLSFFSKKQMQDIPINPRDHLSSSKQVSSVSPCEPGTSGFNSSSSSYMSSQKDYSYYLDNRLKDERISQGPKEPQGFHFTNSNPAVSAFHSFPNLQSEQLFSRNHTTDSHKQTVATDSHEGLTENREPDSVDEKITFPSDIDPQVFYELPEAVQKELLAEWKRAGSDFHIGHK
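Fluorescent replication assay read twice, at 0 min and 10 min after adding 50 nM (final) substrate. Enzyme (10 nM) and compounds were first incubated 15 min at room temperature; enzyme-free buffer wells were negative controls.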
FEN1 inh = blocks human flap endonuclease 1. P39748. Recombinant FEN1 flap cleavage, fluorescence, 15 min. Potency, µM (series often up to 114 µM), actives largely listed as inhibitors. 390,000 compounds, 0.35% hits. AID 588795; also: nearly all actives have a fitted effect of over 65% in size
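In this screen, 50 nM flap DNA substrate was added to 10 nM FEN1 pretreated with compound for 15 min at room temperature; cleavage was followed with reads at 0 and 15 min, and Hill fitting gave concentration–response parameters.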
POLB inh = DNA polymerase beta (human) inhibition; P06746; Pol beta primer extension/strand displacement, fluorescence kinetic; Potency, µM (top dose mostly 114 µM), hits mostly inhibitors; 340,000 compounds, 1.3% hits; AID 485314
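Kinetic readout of DNA synthesis with strand displacement by Pol beta. Compound and 10 nM enzyme sit 15 min at room temperature; 50 nM substrate starts the reaction, read immediately and at 10 min.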
A number is an active result; - = inactive; ? = inconclusive; . = not tested or not shown; ! = not active in a repeat; [ ] = remark or other dose. Calls follow the shape of the dose curve; as a rule, active = well fitted curve in the direction sought with a large enough effect; inconclusive = small, poorly fitted or top-dose-only effect, or another doubt; inactive = no such curve, though single readings can be large; an effect the other way counts as inactive or inconclusive.

SMILES | Pol kappa inh | POLH inh | WRN inhibitor | Pol iota inh | FEN1 inh | POLB inh
COc1ccc(NC(=O)CCc2nnc3ccc(NCc4ccc5c(c4)OCO5)nn23)cc1 | - | - | -[11.6 µM] | 44.7µM | - | ?
CN(C)c1ccc(/C=C/C(=O)c2cc(Cl)ccc2O)cc1 | - | ? | 50µM | - | - | -
CCc1nc2ccc(C(=O)N(CC)CC(=O)Nc3c(F)cccc3F)cc2nc1CC | - | 35µM | - | ? | - | .
CCOC(=O)N1CCC(NC(=O)c2cc3c(-c4ccc(OC)c(OC)c4)nn(C)c3s2)CC1 | - | - | - | - | ? | -
CC(=O)OCC1=C(C(=O)OC(C)(C)C)N2C(=O)[C@@H](NC(=O)Cc3ccccc3)[C@H]2SC1 | ? | ? | - | 32µM | ? | .
O=S(=O)(NCc1ccccc1)c1ccc(Cl)cc1 | - | - | - | - | - | -
O=C(c1ccc2c(=O)n(CC3CCCO3)c(=S)[nH]c2c1)N1CCN(C(=O)c2ccco2)CC1 (configuration not stated) | - | . | . | - | - | .
O=C(COC(=O)c1ccc2ncsc2c1)NC(=O)C1CCCCC1 | - | . | . | 70.8µM | - | .
COCCn1c(C)cc(C(=O)CSc2cc(C)c3ccc(OC)cc3n2)c1C | - | - | - | - | - | -
O=S(=O)(Nc1nc2ccccc2s1)c1cc(F)ccc1F | - | - | - | - | - | -
COc1cc(C=c2c3ccccc3n3c2cc(-c2ccccc2)[n+]3C)cc(OC)c1OC | - | - | -[11.6 µM] | ? | ? | .
Cc1cc2c(n1-c1ccc(C(=O)O)cc1)CCCCC2 | . | . | . | . | . | 2.51µM
Cc1ccccc1NC(=O)Cc1nc(COC(=O)c2ccc(S(C)(=O)=O)c([N+](=O)[O-])c2)cs1 | - | 22µM | - | ? | - | .
CC(=O)Nc1ccc(C(=O)CSc2nnc(-c3ccccc3)n2-c2ccccc2)cc1 | - | - | . | ? | - | 10µM
CC1=NNC(=O)/C1=C\c1cn(-c2ccccc2)nc1-c1cccs1 | - | - | - | ? | - | -
COc1cc(NC(=O)CSc2nnc3c(n2)[nH]c2ccc(S(=O)(=O)NC(C)C)cc23)cc(OC)c1OC | ? | 18µM | -[11.6 µM] | 45µM | - | ?
CC1CCC(NC(=O)COC(=O)c2ccc3ncsc3c2)CC1 (configuration not stated) | - | - | - | ? | - | .
C=C/C(C)=C/CC1C(=C)CCC2C(C)(C(=O)O)CCCC12C (configuration not stated) | 15.8µM | 7.08µM | ? | ? | ? | ?
CCOC(=O)C1CCN(c2ncnc3c2cnn3-c2ccccc2)CC1 | - | - | - | - | - | -
COc1ccc(NC(=O)CCn2c(=S)[nH]c3ccccc3c2=O)cc1Cl | . | 35µM | - | . | . | .
CCn1cc(/C=N/NC(=O)COc2cccc3cccnc23)c2ccccc21 | - | ? | ? | ? | - | 13µM
Cc1ccccc1NC(=O)Cn1nnc(S(=O)(=O)c2ccc(C(C)(C)C)cc2)c1N | - | - | -[11.6 µM] | ? | - | 32µM
O=C1CCCC(O)=C1N=Nc1c(Cl)cc(C(F)(F)F)cc1Cl | ? | - | 79µM | 79µM | - | ?
Cc1ccc(N2CC(C(=O)Nc3nnc(SCc4ccccn4)s3)CC2=O)cc1 (configuration not stated) | - | - | - | - | - | -
COc1ccc(C(=O)N/N=C/c2ccc(OC)c(CN3CCCc4ccccc43)c2)cc1 | - | - | - | - | - | 20µM
SMILES | Pol kappa inh | POLH inh | WRN inhibitor | Pol iota inh | FEN1 inh | POLB inh
CCOC(=O)c1sc(NC(=O)C2CCCO2)c(C(=O)OCC)c1C (configuration not stated) | . | . | . | . | . | 14µM
CCCCC/C=C\C/C=C\C/C=C\CCCCCCC(=O)O | -[19.4 µM] | . | . | . | . | .
CC12CCC=CC1C(c1ccc3ccccc3c1C=Cc1ccccc1)N(Cc1ccccc1)C2=O (configuration not stated) | - | . | . | - | - | .
CN1CCN(c2ncc3nc(-c4ccccc4)c(=O)n(C)c3n2)CC1 | - | . | . | . | . | .
O=C(NN1C(=O)c2ccc(-c3ccc4c(c3)C(=O)N(NC(=O)c3cccnc3)C4=O)cc2C1=O)c1cccnc1 | - | 50.1µM | - | 50.1µM | - | ?
COc1ccc(C(=O)Nc2nc3ccccc3[nH]2)cc1OC | - | - | - | - | - | -
O=Cc1cccn1-c1cccc([N+](=O)[O-])c1 | - | - | - | - | - | ?
O=C(C[n+]1cccc2cc(Cl)ccc21)c1ccc2ccccc2c1 | - | . | . | - | - | .
COC(=O)C1CCN(CC(=O)Nc2sc3c(c2C#N)CCC3)CC1 | - | ? | - | - | - | 40µM
COc1cc2nc(N3CCN(C)CC3)nc(NC3CCN(Cc4ccccc4)CC3)c2cc1OC | - | . | . | - | ? | .
O=C(N/N=C/C=C/c1ccco1)C(O)c1ccccc1 (configuration not stated) | ? | 50.1µM | - | 12.6µM | - | .
Cc1[nH]c2ccccc2c1C(=O)C(C)Sc1nc2ccccc2c(=O)n1Cc1cccnc1 (configuration not stated) | - | . | . | - | - | .
Cc1cc(C)c2nc3c(c(C(=O)O)c2c1)CCC3 | - | 14µM | - | ? | - | 18µM
CCC(=O)OC1(C)C(=O)C=C2C=C(c3ccsc3)OC=C2C1=O (configuration not stated) | 50µM | 50µM | ? | 18µM | 40µM | 50µM
CNC(=O)c1nc(C)n(-c2ccc(Cl)cc2Cl)n1 | - | - | 79.4µM | - | - | -
CC(=O)c1ccccc1NS(=O)(=O)c1cccc2nsnc12 | 79.4µM | 50.1µM | -[11.6 µM] | 44.7µM | - | 25.1µM
Nc1nccc(/C=C/c2c(F)cccc2Cl)n1 | - | - | - | - | - | -
COc1ccc(N=Cc2oc3ccc4ccccc4c3c2O)cc1 | - | - | -[11.6 µM] | ? | - | 11µM
COc1ccc(CN(Cc2ccccc2)C(=O)COC(C)=O)cc1COc1ccc(NC(C)=O)cc1 | - | . | . | ? | - | .
S=c1[nH]nc(COc2ccccc2)n1/N=C/C=C/c1ccco1 | ? | 28µM | - | ? | - | 20µM
O=c1c2cc([N+](=O)[O-])cc([N+](=O)[O-])c2[nH]n1-c1ccccc1 | - | ? | - | ? | - | -
COc1cc2nc(NC3CCN(C)CC3)nc(N3CCCN(C)CC3)c2cc1OC | - | . | . | - | ? | .
CCOc1ccc(/C=C2/SC(=S)N(C(C(=O)O)c3ccccc3)C2=O)cc1OCC (configuration not stated) | - | ? | - | ? | - | -
CCCN1CNc2c(c(=O)[nH]c(=S)n2CCc2ccccn2)C1 | - | . | . | - | - | .
